Bioassay records as filed in PubChem.
PI5P4Ka inh = blocks human PI5P4K alpha kinase activity; AID 652105; P48426; 1.2% of 330,000 active; max response, %; PI5P4Kalpha enzyme, ADP-Glo luminescence, 60 min; active compounds read low; active means max response of -50% or lower; inconclusive means between -30% and -50%; inactive means -30% or higher; further: value at the top dose of about 77 µM; on the % scale 0 is the no-effect control and ±100 the full control effect
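ADP-Glo luminescence end-point after a 60 min room-temperature kinase reaction. PI5P4Kalpha and substrate in HEPES pH 7.4 buffer with EGTA, 0.1% CHAPS and 5% DMSO; ATP at 5 microM final.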
HP1b binding inh = inhibitors of HP1-beta chromodomain binding to methylated histone tails | P83916 | AlphaScreen HP1-beta / biotin-H3K9me3 peptide binding | Potency, µM (series often up to 114 µM), for the others: at the top dose activity change, negative = inhibition, most hits filed as inhibitors | 0.56% of 390,000 active; further: potency means the concentration at half of the fitted maximal effect; nearly all actives have a fitted effect of over 70% in size
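AlphaScreen: HP1-beta (50 nM) preformed 30 min with biotin-H3(1-18)K9me3 peptide (50 nM) in PBS pH 7.4, 0.01% Tween-20. Compound added for 30 min at RT, then streptavidin donor/nickel chelate acceptor beads (10 ug/mL) for 30 min.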
KDM4E inh = inhibitors of human JMJD2E histone demethylase; JMJD2E catalytic domain, FDH-coupled NADH fluorescence (FDH is formaldehyde dehydrogenase); Potency, µM (titrated, usually from 57.1 µM), for the others: at the top dose activity change, negative = inhibition, hits mostly inhibitors; B2RXH2; 1.6% of 230,000 active; active means well fitted inhibition curve with a large enough effect, not every such curve was filed as active; inconclusive means small, poorly fitted or top-dose-only effect, or another doubt; inactive means no such curve, though single readings can be large or run the other way;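 further: potency means the concentration at half of the fitted maximal effect; 0% = wells with enzyme and -100% = buffer wells without enzyme; nearly all actives have a fitted effect of over 50% in size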
BAZ2B inh = BAZ2B (human) inhibition; Q9UIF8; AlphaScreen BAZ2B-H3K14Ac peptide displacement; Potency, µM (doses to about 114 µM), for inactives: top-dose activity change, negative = inhibition, actives largely listed as inhibitors; 4.4% of 360,000 active; AID 504333; further: potency means the concentration at half of the fitted maximal effect; on the % scale 0 is the no-effect control and ±100 the full control effect; nearly all actives have a fitted effect of over 60% in size
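AlphaScreen displacement: compounds (up to 110uM) incubated 30 min at room temperature with a preformed 50 nM BAZ2B/50 nM biotinylated H3K14Ac peptide complex in PBS pH 7.4 with Tween-20. Donor and acceptor beads at 10 ug/mL final added, 20 min light-protected before reading.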
JMJD2A Tudor inh = blocks the human JMJD2A Tudor domain | AlphaScreen JMJD2A-Tudor / H3K4me3 peptide binding | Potency, µM (titrated, usually from 114 µM), for the others: at the highest dose activity change, negative = inhibition, usual class: inhibitors | 4.4% of 390,000 active; further: potency means the concentration at half of the fitted maximal effect; on the % scale 0 is the no-effect control and ±100 the full control effect; nearly all actives have a fitted effect of over 50% in size
L3MBTL1 block = L3MBTL1 (human) inhibition | Q9Y468 | AlphaScreen L3MBTL1–H3K9me1 peptide binding | Potency, µM (top dose mostly 57.1 µM), inactives show top-dose activity, negative = inhibition, hits mostly inhibitors | 0.66% of 230,000 active; further: potency means the concentration at half of the fitted maximal effect; on the % scale 0 is the no-effect control and ±100 the full control effect; nearly all actives have a fitted effect of over 60% in size
Target sequence (Q9Y468 whole entry, looked up): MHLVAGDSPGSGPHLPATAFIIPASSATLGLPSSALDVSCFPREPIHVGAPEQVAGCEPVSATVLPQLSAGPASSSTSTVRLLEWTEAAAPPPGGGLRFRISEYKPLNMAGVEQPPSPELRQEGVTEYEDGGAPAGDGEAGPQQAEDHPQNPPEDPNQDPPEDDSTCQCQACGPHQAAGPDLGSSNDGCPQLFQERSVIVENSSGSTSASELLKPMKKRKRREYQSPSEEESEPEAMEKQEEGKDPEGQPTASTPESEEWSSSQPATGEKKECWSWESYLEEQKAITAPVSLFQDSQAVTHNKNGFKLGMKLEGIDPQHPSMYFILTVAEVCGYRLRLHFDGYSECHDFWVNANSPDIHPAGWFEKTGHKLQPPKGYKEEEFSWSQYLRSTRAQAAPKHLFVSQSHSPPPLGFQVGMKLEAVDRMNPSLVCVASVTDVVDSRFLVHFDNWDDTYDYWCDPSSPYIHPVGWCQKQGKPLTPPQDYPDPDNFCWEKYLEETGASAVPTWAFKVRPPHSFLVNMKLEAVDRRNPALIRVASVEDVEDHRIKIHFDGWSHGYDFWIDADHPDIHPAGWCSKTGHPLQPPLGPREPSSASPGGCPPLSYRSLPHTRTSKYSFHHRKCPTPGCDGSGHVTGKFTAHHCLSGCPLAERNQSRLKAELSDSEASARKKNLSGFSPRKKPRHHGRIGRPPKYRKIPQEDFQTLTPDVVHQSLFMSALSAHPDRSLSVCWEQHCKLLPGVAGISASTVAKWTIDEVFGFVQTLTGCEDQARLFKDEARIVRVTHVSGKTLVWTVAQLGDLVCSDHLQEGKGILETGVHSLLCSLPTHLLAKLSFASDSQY
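First, the protein-peptide complex forms for 30 min at room temperature (L3MBTL1 50 nM, biotinylated H3K9me1 peptide 75 nM). Next, compounds are pin-transferred and incubated 30 min. Finally, AlphaScreen beads are added and read after 30 min.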
Starred values were filed as active, the others as inactive; [ ] = another dose, or the depositor's remark. An excerpt weighted towards active compounds, which were near 5.7% of everything screened. Unless noted, the call rests on the fitted dose curve; in most records, active means well fitted inhibition curve with a large enough effect; inconclusive means small, poorly fitted or top-dose-only effect; inactive means no such curve, though single readings can be large or run the other way.

CCOc1ccc(N=Nc2ccc(O)c3ncccc23)cc1 was read as PI5P4Ka inh 0, HP1b binding inh -8%, BAZ2B inh inconclusive and JMJD2A Tudor inh inconclusive.
`C/C(=N\NC(=O)c1ccc(F)cc1)c1ccccn1` gave PI5P4Ka inh 3, HP1b binding inh 30%, BAZ2B inh 10µM* and JMJD2A Tudor inh 35µM*.
Screening COc1ccc(Cl)cc1S(=O)(=O)Nc1cccc(-c2ccc(N3CCOCC3)nn2)c1 returned HP1b binding inh 27%[57 µM], BAZ2B inh -1% and JMJD2A Tudor inh -10%.
COc1cccc(C(=O)Nc2ccc(C(=O)OCc3cc(=O)n4cc(C)sc4n3)cc2)c1 was read as HP1b binding inh 45%, BAZ2B inh -12% and JMJD2A Tudor inh -23%.
COc1ccc(/C=N/NC(=O)/C(=C/c2ccccc2)CCO)cc1 was read as PI5P4Ka inh -5, HP1b binding inh 1%, KDM4E inh -5%, BAZ2B inh -1%, JMJD2A Tudor inh 79µM* and L3MBTL1 block -7%.
For CC1CCCC(C)N1/N=C/c1ccc(O)c(O)c1 (stereo unspecified) the results were PI5P4Ka inh inconclusive, HP1b binding inh inconclusive, BAZ2B inh inconclusive and JMJD2A Tudor inh 22µM*.
For C=CCNc1nnc(SC2CC(=O)N(c3ccc(OCCC)cc3)C2=O)s1 (stereo unspecified) the results were PI5P4Ka inh 4, HP1b binding inh -24%, KDM4E inh -13%, BAZ2B inh -4% and JMJD2A Tudor inh 35µM*.
O=C1C(Cl)=C(NC2CCc3ccccc32)C(=O)c2ncccc21 (stereo unspecified) was read as KDM4E inh 5µM*.
O=C(Cc1cccc2ccccc12)Nc1ccc(N2CCOCC2)cc1 was read as PI5P4Ka inh 0, HP1b binding inh 21%, KDM4E inh inconclusive, BAZ2B inh 50µM*, JMJD2A Tudor inh -9% and L3MBTL1 block -16%.
O=C(N/N=C(\Cc1ncc[nH]1)c1ccccc1)c1cccnc1 was read as PI5P4Ka inh 2, HP1b binding inh 24%, KDM4E inh -3%, BAZ2B inh 14µM* and JMJD2A Tudor inh 50µM*.
`O=C(N/N=C/c1ccc2c(c1)OCO2)c1ccc(Br)o1` gave PI5P4Ka inh 2, HP1b binding inh -8%, KDM4E inh 3%, BAZ2B inh 79µM*, JMJD2A Tudor inh inconclusive and L3MBTL1 block -1%.
O=C(C1=C[C@@H](c2csc3ccccc23)C[C@@H](OCCCCO)O1)N1CCN(Cc2ccc3c(c2)OCO3)CC1 was read as PI5P4Ka inh 3, HP1b binding inh -7%, KDM4E inh 3%, BAZ2B inh inconclusive, JMJD2A Tudor inh inconclusive and L3MBTL1 block -27%.
`Cc1ccc(NC(=O)CSc2nc(=O)n(Cc3ccco3)c3c2CCC3)cc1F` gave HP1b binding inh 5%, BAZ2B inh -22% and JMJD2A Tudor inh -28%.
Screening Clc1cccc(Nc2nnc(-c3ccccc3)c3ccccc23)c1 returned KDM4E inh 11µM*.
CCOc1ccc(NC(=O)Cn2sc3nc(C)cc(C)c3c2=O)cc1 was read as PI5P4Ka inh -71*, HP1b binding inh 5.6µM*, KDM4E inh inconclusive, BAZ2B inh -37%, JMJD2A Tudor inh 0.89µM* and L3MBTL1 block -4%.
`O=C(OCc1nnc(-c2ccccc2)o1)c1cc2ccccc2cc1O` gave PI5P4Ka inh -7, HP1b binding inh 49%, KDM4E inh -5%, BAZ2B inh -7%, JMJD2A Tudor inh -10% and L3MBTL1 block 1%.
COc1cc(/C=C2/C(=O)NN(c3ccc(Cl)cc3)C2=O)cc(Br)c1O was read as PI5P4Ka inh inconclusive, HP1b binding inh inconclusive, BAZ2B inh 45µM*, JMJD2A Tudor inh 40µM* and L3MBTL1 block -24%.
For CCOC(=O)C1=C(CS(=O)(=O)c2ccccc2)NC(=O)NC1c1cc(OC)c(O)c(OC)c1 (stereo unspecified) the results were PI5P4Ka inh -3, HP1b binding inh 20%, BAZ2B inh -12% and JMJD2A Tudor inh -17%.
CCN1CCOC(=O)C1CC(=O)Nc1ccc(C)c(Cl)c1 (stereo unspecified) was read as HP1b binding inh 23%, BAZ2B inh -23% and JMJD2A Tudor inh -16%.
Screening Cc1cccc(OCC(=O)Nc2cccc(C(=O)OCc3cc(=O)n4nc(C(C)C)sc4n3)c2)c1 returned HP1b binding inh 6%, BAZ2B inh 3% and JMJD2A Tudor inh -16%.
Screening COc1cc(NC(=O)c2ccccc2Cl)c2ncccc2c1 returned PI5P4Ka inh 20, HP1b binding inh 112%, BAZ2B inh 31%, JMJD2A Tudor inh 89% and L3MBTL1 block 18%.
For COc1ccc(CCN2C(=O)N(c3cccc(C)c3)C(=O)C2CC(=O)Nc2ccccc2)cc1OC (stereo unspecified) the results were HP1b binding inh 11%, BAZ2B inh -23% and JMJD2A Tudor inh -27%.
Screening Cc1occc1-c1nnc(SCC(=O)N2CCCCC2)n1C returned PI5P4Ka inh 0, HP1b binding inh 17%, BAZ2B inh -5%, JMJD2A Tudor inh -8% and L3MBTL1 block 8%.
Screening CC(=O)c1ccc(NC(=O)COC(=O)c2ccccc2N=Nc2ccc(N(C)C)cc2)cc1 returned PI5P4Ka inh 7, HP1b binding inh 32µM*, KDM4E inh 6%, BAZ2B inh 5µM*, JMJD2A Tudor inh 13µM* and L3MBTL1 block inconclusive.
Screening CCOc1ccccc1-c1cc(-c2n[nH]c(=S)n2CC)c2ccccc2n1 returned PI5P4Ka inh -3, HP1b binding inh 17%, KDM4E inh inconclusive, BAZ2B inh -37%, JMJD2A Tudor inh 45µM* and L3MBTL1 block -5%.
`CC(C)c1nc(=S)n(-c2ccccc2)[nH]1` gave PI5P4Ka inh 3, HP1b binding inh 22%, KDM4E inh -8%, BAZ2B inh 0%, JMJD2A Tudor inh 6.3µM* and L3MBTL1 block 1%.
CCOC(=O)C1CCN(CC(C)(C)NS(=O)(=O)c2ccccc2)CC1 was read as PI5P4Ka inh 1, HP1b binding inh 79µM*, BAZ2B inh -27% and JMJD2A Tudor inh 1.8µM*.
O=C1N=c2ccccc2=C1c1sc(Nc2cccc(O)c2)nc1O was read as PI5P4Ka inh inconclusive, HP1b binding inh -15%, BAZ2B inh 56µM*, JMJD2A Tudor inh inconclusive and L3MBTL1 block 0%.
CCOC(CNC(=O)Cc1c(C)nc2c(-c3ccccc3)c(C)nn2c1C)OCC was read as PI5P4Ka inh -6, HP1b binding inh 29%, KDM4E inh -6%, BAZ2B inh -4% and JMJD2A Tudor inh 5%.
Screening COc1cccc(CC(=O)Nc2ccc3nc(N4CCC(C)CC4)cc(C)c3c2)c1 returned HP1b binding inh 37%, BAZ2B inh 15% and JMJD2A Tudor inh -1%.
Screening O=C1CC(c2ccc(Cl)cc2)n2nc(N3C(=O)c4ccccc4C3=O)nc2N1 (stereo unspecified) returned PI5P4Ka inh 6, HP1b binding inh 25%, KDM4E inh 3%, BAZ2B inh 79µM*, JMJD2A Tudor inh inconclusive and L3MBTL1 block -6%.
